# Laboratory results reported in ChEMBL document CHEMBL2218924, “A broad activity screen in support of a chemogenomic map for kinase signalling research and drug discovery” (Biochem J, 2013).
# Assays:
# [1] = molecular target: T1, Ephrin type-B receptor 1 (Homo sapiens) (UniProt P54762); details: at 10 µM
# T1 sequence (whole entry): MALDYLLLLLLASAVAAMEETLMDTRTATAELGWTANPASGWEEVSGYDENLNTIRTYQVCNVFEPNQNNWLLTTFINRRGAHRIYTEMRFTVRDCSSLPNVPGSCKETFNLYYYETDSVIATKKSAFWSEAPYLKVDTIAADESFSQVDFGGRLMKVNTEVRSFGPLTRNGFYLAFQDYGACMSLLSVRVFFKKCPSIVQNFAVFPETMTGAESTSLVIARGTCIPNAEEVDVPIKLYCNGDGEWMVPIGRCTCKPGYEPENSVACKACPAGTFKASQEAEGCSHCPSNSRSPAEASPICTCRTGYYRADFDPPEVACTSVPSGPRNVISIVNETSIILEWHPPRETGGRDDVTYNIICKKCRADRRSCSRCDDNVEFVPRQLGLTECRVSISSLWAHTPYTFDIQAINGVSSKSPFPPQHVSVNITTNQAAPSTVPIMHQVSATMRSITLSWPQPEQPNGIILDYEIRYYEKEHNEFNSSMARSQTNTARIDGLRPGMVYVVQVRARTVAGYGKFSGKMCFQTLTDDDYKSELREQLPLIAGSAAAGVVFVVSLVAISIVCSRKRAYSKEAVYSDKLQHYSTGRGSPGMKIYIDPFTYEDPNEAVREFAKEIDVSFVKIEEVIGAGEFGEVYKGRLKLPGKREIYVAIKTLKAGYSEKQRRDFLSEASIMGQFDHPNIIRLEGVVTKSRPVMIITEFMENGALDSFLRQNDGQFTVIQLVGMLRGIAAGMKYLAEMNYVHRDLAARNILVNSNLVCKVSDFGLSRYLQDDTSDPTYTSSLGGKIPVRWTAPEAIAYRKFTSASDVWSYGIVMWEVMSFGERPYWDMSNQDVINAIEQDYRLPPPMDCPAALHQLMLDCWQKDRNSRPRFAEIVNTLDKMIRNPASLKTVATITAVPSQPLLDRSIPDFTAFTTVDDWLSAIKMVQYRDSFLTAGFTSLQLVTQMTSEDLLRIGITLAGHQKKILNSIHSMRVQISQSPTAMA
# [2] = molecular target: T2, Ephrin type-B receptor 2 (Homo sapiens) (UniProt P29323); details: at 1 µM
# T2 sequence (whole entry): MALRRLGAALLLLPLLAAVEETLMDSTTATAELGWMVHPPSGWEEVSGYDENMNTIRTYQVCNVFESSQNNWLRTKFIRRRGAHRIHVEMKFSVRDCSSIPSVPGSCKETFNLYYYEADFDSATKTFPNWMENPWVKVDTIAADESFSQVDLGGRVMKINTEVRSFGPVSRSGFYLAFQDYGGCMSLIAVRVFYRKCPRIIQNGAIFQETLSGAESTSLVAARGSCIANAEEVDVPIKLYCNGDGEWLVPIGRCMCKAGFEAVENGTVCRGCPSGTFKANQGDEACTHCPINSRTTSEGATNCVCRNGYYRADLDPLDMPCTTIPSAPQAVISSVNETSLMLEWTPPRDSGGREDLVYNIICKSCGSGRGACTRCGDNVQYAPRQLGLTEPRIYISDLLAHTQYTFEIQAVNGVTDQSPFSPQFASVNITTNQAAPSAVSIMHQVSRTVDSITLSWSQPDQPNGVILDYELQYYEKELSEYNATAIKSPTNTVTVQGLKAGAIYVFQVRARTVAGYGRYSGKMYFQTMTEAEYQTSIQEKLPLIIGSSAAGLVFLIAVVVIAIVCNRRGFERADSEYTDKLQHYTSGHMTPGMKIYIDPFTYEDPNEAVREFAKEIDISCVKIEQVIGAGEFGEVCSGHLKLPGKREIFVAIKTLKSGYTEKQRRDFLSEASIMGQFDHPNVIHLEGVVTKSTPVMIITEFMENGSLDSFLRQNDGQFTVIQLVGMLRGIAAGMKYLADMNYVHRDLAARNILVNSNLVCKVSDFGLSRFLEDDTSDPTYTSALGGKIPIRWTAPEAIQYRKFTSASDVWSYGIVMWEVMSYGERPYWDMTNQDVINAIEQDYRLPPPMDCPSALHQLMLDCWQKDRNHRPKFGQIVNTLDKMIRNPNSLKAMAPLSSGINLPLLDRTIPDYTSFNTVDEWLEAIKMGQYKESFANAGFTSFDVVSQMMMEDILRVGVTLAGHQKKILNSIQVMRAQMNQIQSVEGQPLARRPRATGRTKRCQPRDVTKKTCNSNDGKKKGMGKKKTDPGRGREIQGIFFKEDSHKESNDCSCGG
# [3] = molecular target: T2, Ephrin type-B receptor 2 (Homo sapiens); details: at 10 µM
# [4] = molecular target: T3, Ephrin type-B receptor 3 (Homo sapiens) (UniProt P54753); details: at 1 µM
# T3 sequence (whole entry): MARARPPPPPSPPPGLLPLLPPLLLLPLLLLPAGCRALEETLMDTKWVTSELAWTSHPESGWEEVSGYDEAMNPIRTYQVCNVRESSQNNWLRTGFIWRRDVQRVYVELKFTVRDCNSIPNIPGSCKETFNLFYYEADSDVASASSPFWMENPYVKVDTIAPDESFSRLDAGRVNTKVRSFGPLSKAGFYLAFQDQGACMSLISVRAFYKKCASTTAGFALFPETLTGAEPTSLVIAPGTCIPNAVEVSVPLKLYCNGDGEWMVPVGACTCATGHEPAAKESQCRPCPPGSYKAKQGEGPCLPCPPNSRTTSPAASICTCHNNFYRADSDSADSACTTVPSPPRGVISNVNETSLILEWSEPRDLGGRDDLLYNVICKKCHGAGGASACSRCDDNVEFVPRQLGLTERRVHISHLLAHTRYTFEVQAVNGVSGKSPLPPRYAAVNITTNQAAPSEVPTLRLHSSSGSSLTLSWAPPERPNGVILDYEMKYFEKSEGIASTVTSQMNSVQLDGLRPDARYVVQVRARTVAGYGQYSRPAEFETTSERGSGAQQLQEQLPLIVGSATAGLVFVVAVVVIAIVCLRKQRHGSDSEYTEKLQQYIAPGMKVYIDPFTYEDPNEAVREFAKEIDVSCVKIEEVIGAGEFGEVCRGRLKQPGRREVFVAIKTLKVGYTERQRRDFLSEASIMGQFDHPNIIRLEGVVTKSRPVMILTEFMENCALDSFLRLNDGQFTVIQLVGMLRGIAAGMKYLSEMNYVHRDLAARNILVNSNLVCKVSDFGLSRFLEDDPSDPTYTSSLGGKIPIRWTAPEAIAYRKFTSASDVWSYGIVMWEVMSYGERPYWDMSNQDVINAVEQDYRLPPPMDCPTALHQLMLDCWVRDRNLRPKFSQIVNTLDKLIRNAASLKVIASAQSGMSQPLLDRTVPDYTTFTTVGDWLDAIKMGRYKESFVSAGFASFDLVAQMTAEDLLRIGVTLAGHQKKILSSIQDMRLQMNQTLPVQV
# [5] = molecular target: T3, Ephrin type-B receptor 3 (Homo sapiens); details: at 10 µM
# [6] = molecular target: T4, Ephrin type-B receptor 4 (Homo sapiens) (UniProt P54760); details: at 1 µM
# T4 sequence (whole entry): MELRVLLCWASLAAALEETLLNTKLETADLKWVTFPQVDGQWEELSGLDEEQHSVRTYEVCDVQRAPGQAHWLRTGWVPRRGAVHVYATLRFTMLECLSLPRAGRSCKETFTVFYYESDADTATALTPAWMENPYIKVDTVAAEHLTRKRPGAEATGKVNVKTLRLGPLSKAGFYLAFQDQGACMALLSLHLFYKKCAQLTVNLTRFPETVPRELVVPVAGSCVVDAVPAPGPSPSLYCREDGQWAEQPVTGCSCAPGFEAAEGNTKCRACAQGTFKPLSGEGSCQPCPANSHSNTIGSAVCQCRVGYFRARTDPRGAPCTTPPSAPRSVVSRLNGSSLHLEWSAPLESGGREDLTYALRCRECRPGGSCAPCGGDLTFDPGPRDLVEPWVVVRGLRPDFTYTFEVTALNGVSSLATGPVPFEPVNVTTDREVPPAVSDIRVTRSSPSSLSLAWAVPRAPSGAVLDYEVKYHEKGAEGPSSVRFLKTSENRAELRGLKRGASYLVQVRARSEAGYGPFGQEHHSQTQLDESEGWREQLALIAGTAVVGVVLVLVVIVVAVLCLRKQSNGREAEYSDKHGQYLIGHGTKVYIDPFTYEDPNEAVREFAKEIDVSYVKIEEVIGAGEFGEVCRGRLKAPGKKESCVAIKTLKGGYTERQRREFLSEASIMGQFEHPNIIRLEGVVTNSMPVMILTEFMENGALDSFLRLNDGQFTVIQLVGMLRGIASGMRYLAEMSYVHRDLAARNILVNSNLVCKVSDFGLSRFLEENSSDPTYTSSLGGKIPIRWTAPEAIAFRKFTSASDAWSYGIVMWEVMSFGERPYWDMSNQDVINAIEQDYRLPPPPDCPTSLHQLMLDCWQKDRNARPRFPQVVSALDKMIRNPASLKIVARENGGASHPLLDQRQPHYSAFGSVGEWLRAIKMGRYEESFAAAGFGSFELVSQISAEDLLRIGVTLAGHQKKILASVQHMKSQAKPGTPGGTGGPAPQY
# [7] = molecular target: T4, Ephrin type-B receptor 4 (Homo sapiens); details: at 10 µM
# [8] = molecular target: Receptor tyrosine-protein kinase erbB-4 (Homo sapiens) (UniProt Q15303); details: at 1 µM
# Receptor tyrosine-protein kinase erbB-4 (Homo sapiens), sequence (Q15303 whole entry): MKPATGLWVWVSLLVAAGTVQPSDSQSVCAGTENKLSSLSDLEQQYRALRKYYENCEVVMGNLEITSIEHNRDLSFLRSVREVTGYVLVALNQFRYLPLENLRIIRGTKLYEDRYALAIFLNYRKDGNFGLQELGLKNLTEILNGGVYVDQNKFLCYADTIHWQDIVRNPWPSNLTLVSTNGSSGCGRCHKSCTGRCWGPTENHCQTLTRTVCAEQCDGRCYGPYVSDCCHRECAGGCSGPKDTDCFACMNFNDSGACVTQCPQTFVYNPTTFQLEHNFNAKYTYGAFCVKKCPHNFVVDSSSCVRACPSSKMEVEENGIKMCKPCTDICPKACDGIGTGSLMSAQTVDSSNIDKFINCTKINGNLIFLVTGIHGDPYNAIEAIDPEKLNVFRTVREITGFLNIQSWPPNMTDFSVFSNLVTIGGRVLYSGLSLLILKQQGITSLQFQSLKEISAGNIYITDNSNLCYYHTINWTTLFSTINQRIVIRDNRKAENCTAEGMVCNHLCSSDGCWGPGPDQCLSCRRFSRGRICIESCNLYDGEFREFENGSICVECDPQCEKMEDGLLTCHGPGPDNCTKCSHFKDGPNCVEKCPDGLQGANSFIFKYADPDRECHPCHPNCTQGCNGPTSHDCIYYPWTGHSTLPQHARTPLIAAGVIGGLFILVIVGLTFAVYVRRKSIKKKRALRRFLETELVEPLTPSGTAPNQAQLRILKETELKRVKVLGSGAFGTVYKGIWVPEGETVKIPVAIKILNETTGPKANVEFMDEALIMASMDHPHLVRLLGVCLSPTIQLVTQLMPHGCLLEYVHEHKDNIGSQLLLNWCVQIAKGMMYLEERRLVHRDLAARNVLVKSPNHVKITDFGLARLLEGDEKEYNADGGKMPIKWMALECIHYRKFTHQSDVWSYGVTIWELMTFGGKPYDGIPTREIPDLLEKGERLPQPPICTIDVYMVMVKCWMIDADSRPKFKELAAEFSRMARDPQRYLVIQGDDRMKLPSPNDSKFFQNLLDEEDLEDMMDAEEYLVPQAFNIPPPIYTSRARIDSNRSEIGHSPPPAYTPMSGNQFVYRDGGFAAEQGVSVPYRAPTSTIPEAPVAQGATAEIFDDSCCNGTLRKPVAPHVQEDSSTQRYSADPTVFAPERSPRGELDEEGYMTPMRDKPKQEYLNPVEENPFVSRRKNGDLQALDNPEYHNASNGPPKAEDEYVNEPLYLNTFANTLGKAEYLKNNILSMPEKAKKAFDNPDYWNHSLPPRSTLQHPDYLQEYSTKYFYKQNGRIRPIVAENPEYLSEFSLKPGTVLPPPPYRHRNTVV
# [9] = molecular target: Receptor tyrosine-protein kinase erbB-4 (Homo sapiens) (UniProt Q15303); details: at 10 µM
# [10] = molecular target: Focal adhesion kinase 1 (Homo sapiens) (UniProt Q05397); details: at 1 µM
# Focal adhesion kinase 1 (Homo sapiens), sequence (Q05397 2-1052 limits assumed): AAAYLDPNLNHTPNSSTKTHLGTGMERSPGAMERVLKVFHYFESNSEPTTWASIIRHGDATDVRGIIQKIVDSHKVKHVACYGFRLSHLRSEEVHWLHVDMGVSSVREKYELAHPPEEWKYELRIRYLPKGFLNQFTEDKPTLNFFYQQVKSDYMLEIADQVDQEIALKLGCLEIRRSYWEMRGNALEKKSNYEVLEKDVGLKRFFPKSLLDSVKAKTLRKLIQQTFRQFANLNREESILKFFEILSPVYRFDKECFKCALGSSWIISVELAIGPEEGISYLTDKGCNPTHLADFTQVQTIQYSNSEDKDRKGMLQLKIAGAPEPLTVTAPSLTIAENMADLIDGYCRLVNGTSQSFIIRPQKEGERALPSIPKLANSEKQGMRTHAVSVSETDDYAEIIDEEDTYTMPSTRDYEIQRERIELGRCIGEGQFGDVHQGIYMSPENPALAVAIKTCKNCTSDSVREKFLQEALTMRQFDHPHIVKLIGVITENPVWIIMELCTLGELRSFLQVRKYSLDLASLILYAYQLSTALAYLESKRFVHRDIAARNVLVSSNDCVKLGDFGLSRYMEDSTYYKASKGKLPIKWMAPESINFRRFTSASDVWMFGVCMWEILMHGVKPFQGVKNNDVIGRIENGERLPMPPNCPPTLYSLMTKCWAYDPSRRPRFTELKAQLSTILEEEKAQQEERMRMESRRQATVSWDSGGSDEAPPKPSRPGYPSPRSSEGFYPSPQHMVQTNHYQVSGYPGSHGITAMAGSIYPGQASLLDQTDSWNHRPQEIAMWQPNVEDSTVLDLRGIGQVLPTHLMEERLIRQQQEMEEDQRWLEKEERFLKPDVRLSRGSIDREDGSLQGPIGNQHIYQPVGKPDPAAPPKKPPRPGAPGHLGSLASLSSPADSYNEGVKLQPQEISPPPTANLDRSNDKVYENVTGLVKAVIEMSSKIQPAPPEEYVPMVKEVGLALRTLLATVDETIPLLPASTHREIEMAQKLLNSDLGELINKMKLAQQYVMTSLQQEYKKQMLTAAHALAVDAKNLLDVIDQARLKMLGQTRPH
structure (smiles),measurement,setting,value
Cn1cc(/C=C2\C(=O)Nc3ccc(S(N)(=O)=O)cc32)c2ccccc21,residual activity,[1],21%
same,residual activity,[2],73%
same,residual activity,[3],49%
same,residual activity,[4],100% (inactive)
same,residual activity,[5],117%
same,residual activity,[6],57%
same,residual activity,[7],11%
same,residual activity,[8],94%
same,residual activity,[9],85%
same,residual activity,[10],103%
